Source: PubChem BioAssay (NCI)
About 83,000 compounds went through this panel and 20% of them were active in at least one assay; those are over-represented in the sample as a whole.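 Activity criterion: percent growth below 10, measured after cells in 96-well plates were exposed to a single compound concentration for 48 hours.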 Values without a mark were called inactive. The source made the active and inactive calls.

Test system: HT29 colon
Assay: NCI-60 one-dose screen, 48 h (100 = growth as untreated, 0 = no growth, -100 = all killed)
Conditions: 10 µM unless noted

| Compound | growth |
| --- | --- |
| CCc1ccc(OCc2ccccc2C(=O)Nc2ccc3nc(C)cc(N)c3c2)cc1 | -87.4% (active) |
| Nc1cccc(C(=O)Nc2ccc3c(O)c(N=Nc4ccc(N=Nc5ccc(S(=O)(=O)O)cc5)cc4)c(S(=O)(=O)O)cc3c2)c1 | 99.1% |
| COc1cc(NCC(=O)Nc2cc(Nc3cccc(C(F)(F)F)c3)ncn2)c(Cl)c(OC)c1Cl | 81.7% |
| CC1CCCN(CCCCCOc2ccc3oc4ccccc4c(=O)c3c2)C1 (centres undefined) | 8.93% (active) |
| CCCn1c(N)c(C(N)=O)sc1=S | 106% |
| CCOC(=O)c1sc(/N=C2\NC(=O)/C(=C/c3ccc(N4CCN(C)CC4)cc3)S2)nc1C | 86.9% |
| CN(C)C1=NCCN1 | 88.3% |
| CCOC(=O)c1ccc(Nc2ncnc3ccc(NC(=O)c4ccccc4)cc23)cc1 | 79.6% |
| N#CC1C(c2ccc(Cl)cc2)=Nc2c(c(-c3ccccc3)nn2-c2ccccc2)C12C(=O)Nc1ccc(Cl)cc12 (centres undefined) | 22.5% |
| C#C[C@@]1(O)[C@@H](CO)O[C@@H](n2ccc3c(N)ncnc32)[C@@H]1O | 2.83% (active) |
| CN(C)CCCn1c2c(c3cc(-c4cccc(S(N)(=O)=O)c4)ccc3c1=O)C(=O)c1ccccc1-2 | -6.96% (active) |
| C=C1C(=O)O[C@H]2[C@H]1CC/C(COC(=O)/C=C/c1cccnc1)=C\CC[C@@]1(C)O[C@@H]21 | 11.1% |
| C#C[C@@]1(O)[C@@H](CO)O[C@@H](n2cc(Cl)c3c(N)ncnc32)[C@@H]1O | 5.79% (active) |
| CCOc1ccc(C2N(c3cc(OC)c(OC)c(OC)c3)C(=O)C2(F)F)cc1 (centres undefined) | 12.3% |
| O=C1C(Cl)=C(NCCCN(CCCNC2=C(Cl)C(=O)c3ccccc3C2=O)C2=C(Cl)C(=O)c3ccccc3C2=O)C(=O)c2ccccc21 | 12.4% |
| COc1ccc(-c2nc(C#N)c(NCC(c3ccc(Cl)cc3)N3CCCCC3)o2)cc1 (centres undefined) | 85.6% |
| Cc1nc2sc(C(=O)Nc3ccccc3)c(N)c2cc1C(C)O (centres undefined) | 1.95% (active) |

| Compound | growth |
| --- | --- |
| O=C1CCC23OC(c4ccccc4N12)C(O)C(O)C3O (centres undefined) | 91.6% |
| C=C1C(=O)O[C@H]2[C@H]1CC/C(COC(=O)CCCCC(=O)OC/C1=C/CC[C@@]3(C)O[C@H]3[C@H]3OC(=O)C(=C)[C@@H]3CC1)=C\CC[C@@]1(C)O[C@@H]21 | 40.1% |
| CC[C@]12C=CCN3CC[C@@]4(c5cc(NC(=O)CCC(=O)O[C@H]6CC[C@H]7[C@@H]8CC[C@H]9CC(=O)CC[C@]9(C)[C@H]8CC[C@]67C)c(OC)cc5N(C)[C@H]4[C@@](O)(C(=O)OC)[C@@H]1OC(C)=O)[C@@H]32 | 39% |
| N#CC(C#N)=C1NC(c2ccccc2)=C(c2ccccc2)C(c2ccccc2Cl)=C1C#N | 80.4% |
| CCCCCCCCCCCCCC1=NCC[N+]1(CCO)Cc1ccccc1 (centres undefined) | -89.3% (active) |
| Cc1cc(C)n(-c2nc(-c3cccs3)c(C#N)c(=O)[nH]2)n1 | 100% |
| COc1ccc(C2C(c3ccccc3)C(=O)N2c2cc(OC)c(OC)c(OC)c2)cc1I (centres undefined) | 1.74% (active) |
| CC(C)(C)c1ccc2oc(=O)n(SC(Cl)(Cl)Cl)c2c1 | 90.4% |
| CCOC(=O)c1c(C)nc2c(c1N)/C(=C/c1ccccn1)C(=O)N2Cc1ccccc1 | -18.6% (active) |
| O=C(Nc1cccc(-c2cccc(F)c2)c1)C1CCN(Cc2cccc3cccnc23)CC1 | 0.443% (active) |
| COc1ccc(C(C)c2cc(OC)c(OC)c(OC)c2)cc1 (centres undefined) | 4.2% (active) |
| Cc1ccc(SC2c3ccc(C)cc3Oc3nc(N)c(C#N)c(N)c32)cc1 (centres undefined) | 103% |
| COC(=O)/C=C/c1cc(OC)c2c(c1)[C@@H](C(=O)OC)[C@H](c1ccc(OC)c(OC)c1)O2 | 11% |
| C#CCN(CCCOc1ccc(Cl)cc1Cl)CCCSC(=O)CCCCCN1/C(=C\C=C2/CCCC(/C=C/C3=[N+](CCCCCC(=O)[O-])c4ccccc4C3(C)C)=C2Cl)C(C)(C)c2ccccc21 | -26.7% (active) |
| O=C1NCc2ccc3c(-c4cccc(Cl)c4)c[nH]c3c21 | 7.64% (active) |
| O=C(/C(=C\c1c(-c2ccccc2)[nH]c2ccccc12)S(=O)(=O)c1ccccc1)c1ccccc1 | 65.9% |
| N#Cc1c(-c2ccc(F)cc2)nc(N=Nc2c(O)[nH]c3ccccc23)nc1N1CCOCC1 | 78.4% |
